Screening data: PubChem, Center for Chemical Genomics, University of Michigan
Rows were chosen to be rich in hits. Some 0.9% of all compounds tested hit in one or more screens of this group.
TAR Tat displ = TAR RNA-Tat peptide displacers, HIV-1, primary screen, biochemical, FRET, FAM/TAMRA-labeled Tat | HIV-1 TAR RNA, Tat peptide displacement FRET; active compounds read high | z-score (test concentration not listed) | 100,000 tested, 0.6% active | AID 1259389, 2018; active = z-score of 3 or more in at least 2 runs
CDC25B CDK2 inh = primary biochemical HTRF screen for blockers of M-phase inducer phosphatase 2 binding to CDK2/cyclin A. P30305+P24941. HTRF CDC25B-CDK2/CyclinA binding, anti-His/anti-Flag; active compounds read high. z-score (test concentration not listed). 94,000 tested, 0.72% active. AID 1259370, 2018; in the data active = z-score above about 3.2
Numbers without * were called inactive; . = no result shown; ! = not confirmed by another sample.

SMILES	TAR Tat displ	CDC25B CDK2 inh
Cc1ccc(COc2ccc(C3SCC(=O)Nc4n[nH]c(C)c43)cc2)cc1 (configuration not stated)	1.8	0.71
CCCCCn1c(N)c(C(=O)OC)c2nc3ccccc3nc21	0.97	1.8
CN1CCc2cc(O)cc3c2[C@H]1Cc1ccc(O)c(O)c1-3	.	-0.62
CC1(C)SC(c2cccnc2)N[C@H]1C(=O)O (some centres not stated)	.	-0.51
CCc1ccc(CNCCc2c[nH]c3ccccc23)cc1	0.71	-0.73
CCOc1ccc(C2NCc3ccccc3-n3cccc32)cc1 (configuration not stated)	0.3	-1.2
NC(N)=N/N=C/c1ccc(/C=N/N=C(N)N)cc1	.	7.6*
Nc1c(C(=O)NCc2ccccc2)c2nc3ccccc3nc2n1Cc1ccco1	-4.3	12*
Cc1nnc(N2CCNCC2)c2nn(-c3ccccc3)c(C)c12	0.94	-2.5
CN1CSC2=C(C#N)C(c3cccc(Br)c3)CC(=O)N2C1 (configuration not stated)	0.16	5.2*
c1ccc2c(c1)[nH]c1cnccc12	3.3	.
CN1CCN(c2ncnc3c2nnn3C)CC1	3.2	.
COc1cc2c(cc1O)C(C)NCC2 (configuration not stated)	0.43	.
CC12CCC(=O)C=C1C=CC1C2CCC2(C)C1CC[C@]2(C)O (some centres not stated)	.	-1.1
N#CC1=C(N)Oc2c(c(=O)oc3ccccc23)C1c1cccc(Br)c1 (configuration not stated)	.	-2
C=C1C2C[C@]3(C(CC2=O)[C@]24C5C[C@H]3[C@H]2N(CC)C[C@]5(C)CC[C@@H]4O)[C@@H]1O (some centres not stated)	2	.
Cc1cc2c(C(C)C)c(O)c(O)c(C=O)c2c(O)c1-c1c(C)cc2c(C(C)C)c(O)c(O)c(C=O)c2c1O	26*!	-0.45
CNCCc1c[nH]c2ccc(O)cc12	.	9.8*
CCc1ccc(-n2nc(C)c3c2NC(=O)CSC3c2ccc3c(c2)OCO3)cc1 (configuration not stated)	0.68	-1.1
COc1ccc(OC)c(C2SCC(=O)Nc3n[nH]c(C)c32)c1 (configuration not stated)	1.3	1.5
Cc1ccc2c(c1)C1CN(C)CCC1N2C(=O)NC(C)(C)C (configuration not stated)	0.55	-0.15
Cc1c2ccncc2c(C)c2c1[nH]c1ccccc12	-7.3	4.2*
C[C@H](N)[C@H](O)c1ccc(O)c(O)c1	8.2*	.
CCC1(C(=O)c2ccc(Cl)cc2)C2c3cc(Br)ccc3OC(=O)C21C(=O)OC (configuration not stated)	0.26	1.8
N#[N+]c1cnc2ccccc2c1[O-]	.	0.92
SMILES	TAR Tat displ	CDC25B CDK2 inh
C/C(CN1C(=O)CCC1=O)=N\N=C(N)N	.	-1.1
c1ccc2c(C3=NCCO3)c[nH]c2c1	.	-1.1
CC(N)[C@H](O)c1ccc(O)c(O)c1 (some centres not stated)	.	-3.3
COC(=O)c1sc2nc3c(cc2c1N)CN(C)CC3	-0.26	0.56
CCOC(=O)C12C(=O)Oc3ccc(Br)cc3C1C2(CC)C(=O)c1ccccc1 (configuration not stated)	0.21	15*
Cc1cccc(CNCCc2c[nH]c3ccccc23)c1	0.75	16*
CC(C)Oc1ccc(C(c2c(O)c3ccccc3oc2=O)c2c(O)c3ccccc3oc2=O)cc1	.	-3.2
COc1cc2c(cc1O)C[C@H]1c3c(cc(O)c(OC)c3-2)CCN1C	13*	.
COc1ccc(OC)c(C2SCC(=O)Nc3c2c(C)nn3-c2nc3ccccc3s2)c1 (configuration not stated)	1.5	-1.5
CC(N)Cc1c[nH]c2ccc(F)cc12 (configuration not stated)	.	-0.3
c1ccc(CNCCc2c[nH]c3ccccc23)cc1	-0.73	1.3
CCC(=O)CCCCC[C@@H]1NC(=O)[C@H]2CCCCN2C(=O)C([C@@H](C)CC)NC(=O)[C@H](Cc2cn(OC)c3ccccc23)NC1=O (some centres not stated)	-1.8	.
C=CC[N+]12CN3CN(CN(C3)C1)C2	.	4.3*
Fc1cccc(CNCCc2c[nH]c3ccccc23)c1	0.87	8*
O=C(Nc1ccccc1)Nc1cnns1	-0.51	20*
Cc1nccc2c1[nH]c1ccccc12	19*	-1.2
C=C[C@]12CN(C)C3C4COC(CC41)[C@]1(C(=O)Nc4ccccc41)[C@@H]32 (some centres not stated)	0.98	.
CNCCc1c[nH]c2ccccc12	.	-0.91
C[C@@H]1NCCc2cc(O)c(O)cc21	19*	.
O=C(NC1CCCC1)N(Cc1ccc2c(c1)OCO2)C1CCN(Cc2ccccc2)CC1	0.11	.
C=CCOC(=O)C1=C(C)OC(N)=C(C#N)C12C(=O)Nc1ccccc12 (configuration not stated)	.	-1.3
O=C(Nc1ccccc1)N1Cc2ccccc2-n2cccc2C1c1ccccc1 (configuration not stated)	-1.1	.
CN1CCc2nc(SCc3cccnc3)c(C#N)cc2C1	-2.5	19*
